Platelet DG rel: platelet dense granule release activity; inhibition, %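 (compounds screened at 7.5 µM in platelet-rich plasma)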; 300,000 compounds, 0.22% hits; human platelet-rich plasma, SFLLRN dense granule ATP release, luminescence;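 active means mean replicate score, as percent of positive control, at or above 50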
SENP7 block: blocks the human protease SENP7. Q9BQF6. recombinant SENP7, Z-RLRGG-aminoluciferin luminescence, 40 min. inhibition, % at 5 µM. 330,000 compounds, 1.5% hits. AID 434973;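 active means inhibition above about 50% at the single test dose, limit read from the data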
SENP8 block-1: inhibitors of human SENP8 protease. Q96LD8. purified SENP8, Z-RLRGG-aminoluciferin cleavage, luminescence. inhibition, % at 10 µM. 330,000 compounds, 1.2% hits. AID 2540; in the data active means inhibition above about 50%
Target sequence (Q96LD8 whole entry, looked up): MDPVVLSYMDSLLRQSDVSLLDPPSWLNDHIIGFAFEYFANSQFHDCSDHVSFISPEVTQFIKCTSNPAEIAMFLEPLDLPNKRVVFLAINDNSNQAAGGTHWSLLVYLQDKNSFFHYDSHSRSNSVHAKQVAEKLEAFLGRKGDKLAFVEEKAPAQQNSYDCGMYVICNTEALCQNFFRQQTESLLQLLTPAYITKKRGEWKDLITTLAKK
SENP6 inh: blocks the human protease SENP6 | Q9GZR1 | Recombinant SENP6 catalytic domain, aminoluciferin luminescence | inhibition, % at 10 µM | 330,000 compounds, 1.8% hits | AID 2599;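 active means inhibition above about 50% at the single tested dose, limit read from the data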
Target sequence (Q9GZR1 628-1112 limits assumed): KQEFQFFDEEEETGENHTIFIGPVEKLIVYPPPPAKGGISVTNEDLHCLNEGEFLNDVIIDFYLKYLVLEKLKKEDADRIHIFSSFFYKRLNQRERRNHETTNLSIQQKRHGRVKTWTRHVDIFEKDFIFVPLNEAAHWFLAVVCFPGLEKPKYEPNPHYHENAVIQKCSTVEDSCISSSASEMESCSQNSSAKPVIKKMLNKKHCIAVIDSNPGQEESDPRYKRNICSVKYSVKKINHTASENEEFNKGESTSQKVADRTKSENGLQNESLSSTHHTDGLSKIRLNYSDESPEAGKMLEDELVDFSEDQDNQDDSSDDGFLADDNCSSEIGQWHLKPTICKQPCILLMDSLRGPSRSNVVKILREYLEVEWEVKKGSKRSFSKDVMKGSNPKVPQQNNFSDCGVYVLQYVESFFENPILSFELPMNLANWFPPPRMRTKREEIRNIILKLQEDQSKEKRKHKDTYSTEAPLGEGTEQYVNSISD
SENP8 block-2: inhibitors of human SENP8 protease; 360,000 compounds, 0.64% hits; inhibition, % at 20 µM; recombinant SENP8, Nedd8 substrate fluorescence; Q96LD8; in the data active means inhibition mostly above about 40%, no sharp cut-off; inactive means mostly below about 27%
HSP90 inh: HSP90 refolding inhibition in rabbit reticulocyte lysate. AID 1789. luciferase refolding luminescence, 3 h. 290,000 compounds, 0.91% hits. inhibition, % at 5.6 µM;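 active means inhibition above the screen-wide mean plus 3 SD, computed separately per campaign, cut at about 16% in these data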;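 further: inhibitors lower the luminescence because luciferase stays unfolded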
SENP8 conf: confirmation of human SENP8 protease inhibitors; 6,200 compounds, 40% hits; AID 488912; shares compounds with SENP7 block; Recombinant SENP8, Z-RLRGG-aminoluciferin luminescence, 60 min; inhibition, % at 12.5 µM;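 active means mean inhibition across replicates above about 50%, limit read from the data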
SENP6 confirm: human SENP6 inhibition, confirmed | shares compounds with SENP7 block | recombinant SENP6, Z-RLRGG-aminoluciferin luminescence | inhibition, % at 12.5 µM | 6,200 compounds, 58% hits
SENP7 confirm: confirmation of human SENP7 protease inhibitors. AID 488917. recombinant SENP7, Z-RLRGG-aminoluciferin luminescence, 40 min. inhibition, % at 12.5 µM. 6,200 compounds, 69% hits. shares compounds with SENP7 block
Casp3 SENP sel: inhibits human caspase-3 in SENP selectivity test. shares compounds with SENP7 block. purified caspase-3, Z-DEVD-aminoluciferin luminescence, 60 min. inhibition, % at 12.5 µM. 6,200 compounds, 60% hits. AID 488918;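 active means mean inhibition above about 50%, limit read from the data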
Luc interf: counter-screen for SENP inhibitors: luminescence interference; shares compounds with SENP7 block; Pre-incubated SENP8/Z-RLRGG-aminoluciferin, luciferase luminescence interference; inhibition, % at 12.5 µM; 6,200 compounds, 39% hits; AID 488919;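 active means mean inhibition above about 50% when retested at one dose, limit read from the data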
Hits are given with their value; 0 = inactive; - = not tested or not shown; ! = a repeat was not active. Shown are actives, neighbours in structure and some others; about 2.8% of the full set was active somewhere.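 How the source made its calls, unless noted: active means mean inhibition above about 50% in the one-dose retest (limit read from the data); inactive means the rest.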

SMILES | Platelet DG rel | SENP7 block | SENP8 block-1 | SENP6 inh | SENP8 block-2 | HSP90 inh | SENP8 conf | SENP6 confirm | SENP7 confirm | Casp3 SENP sel | Luc interf
COc1ccccc1-c1nc(-c2ccc(Br)o2)no1 | 0 | 78 | 78 | 83 | 0 | 0 | 0 | 59 | 55 | 0 | 65
CCCNC(=O)c1cc(C2CCCN(S(=O)(=O)c3cccs3)C2)on1 (stereo not given) | - | - | - | - | 0 | - | - | - | - | - | -
CC(=O)Nc1ccc(C(=O)Nc2ccc3c(c2)OCCO3)cc1 | 0 | 0 | 0 | 0 | 0 | 0 | - | - | - | - | -
CC(=O)NCCC(Cc1ccccc1)c1ccco1 (stereo not given) | 0 | 0 | 0 | 0 | 0 | 0 | - | - | - | - | -
O=C(/C=C/c1c(F)cccc1Cl)Nc1ncccn1 | 0 | 0 | 0 | 0 | 0 | 0 | - | - | - | - | -
CN1CCN(S(=O)(=O)c2cccc(C#N)c2)C(c2ccccc2)C1 (stereo not given) | - | 0 | 0 | 0 | 0 | - | - | - | - | - | -
c1ccc(COc2ccc3nocc3c2)cc1 | 0 | 90 | 90 | 93 | 0 | - | 86 | 90 | 100 | 91 | 84
COC(=O)c1ccc(NC(=O)Nc2ccc(F)cc2F)cc1 | 0 | 88 | 64 | 81 | 0 | 0 | 0 | 0 | 77 | 72 | 0
Cc1ccccc1-c1nc2sc(C)c(C)c2c(=O)o1 | 0 | 83.2 | 60.8 | 77.2 | 0 | 0 | 0 | 0 | 0 | 0 | 0
Cc1occc1C(=O)Nc1cccc2ccccc12 | 0 | 95.0 | 91.1 | 96.3 | 0 | 0 | 0 | 95.5 | 101.6 | 91.4 | 93.5
Cc1ccc(-c2nc(N3CCN(C)CC3)c3ccccc3n2)cc1 | 0 | 0 | 0 | 0 | 0 | 0 | - | - | - | - | -
Nc1nc(Nc2ccc(Cl)cc2)nc2ccccc12 | 73 | 97 | 95 | 98 | 0 | 16 | 96 | 97 | 101 | 93 | 95
C1CCN(c2nc3nonc3nc2N2CCCCC2)CC1 | 0 | 0 | 0 | 0 | 0 | 0 | - | - | - | - | -
CCOc1ccc(Br)cc1C(=O)N/N=C/c1c[nH]c2ccccc12 | 0 | 0 | 0 | 58 | 0 | 0 | 0 | 0 | 0 | 0 | 0
COCCn1c(C)cc(/C=C2/NC(=O)N(c3cccc(Cl)c3)C2=O)c1C | 0 | 0 | 0 | 0 | 0 | 0 | - | - | - | - | -
c1ccc2oc(-c3ccc4nc[nH]c4c3)nc2c1 | 0 | 59.7 | 0 | 0 | 0 | 0 | 52.5 | 50.3 | 73.6 | 56.9 | 0
COc1ccc2c(c1)CCc1c-2n[nH]c1C(=O)NCCC(C)C | 0 | 60 | 56 | 0 | 0 | 0 | 0 | 54 | 85 | 52 | 0
O=C(Nc1ccccc1)O/N=C/c1ccc(F)cc1 | 0 | 59.0 | 0 | 67.7 | 0 | 0 | 67.1 | 64.6 | 89.1 | 74.6 | 0
O=C(CC(=O)c1ccccc1)c1ccccc1 | - | - | - | - | 0 | - | - | - | - | - | -
Cc1cccc(NC(=O)/C=C/c2cccs2)n1 | 0 | 71.5 | 0 | 67.2 | 0 | 0 | 56.3 | 54.6 | 84.0 | 76.7 | 66.0
CC(C)C(=O)Nc1cccc(NC(=O)c2cc3ccccc3o2)c1 | 0 | 0 | 0 | 0 | 0 | 0 | - | - | - | - | -
COC(=O)c1ccc(NC(=O)Nc2cccc(F)c2)cc1 | 0 | 90 | 79 | 88 | 0 | 0 | 75 | 75 | 96 | 69 | 0
Cc1ccc(NC(=O)C2CC(=O)N(c3ccccc3Cl)C2)cc1S(=O)(=O)N1CCOCC1 (stereo not given) | - | - | - | - | 0 | - | - | - | - | - | -
COC(=O)c1ccccc1NC1=C/C(=N\S(=O)(=O)c2cccs2)c2ccccc2C1=O | 0 | 52 | 89 | 63 | 53! | 0 | 0 | 64 | 0 | 0 | 0
O=C(Nc1nnc(CCc2ccccc2)s1)c1ccccc1F | 0 | 0 | 0 | 51 | 0 | 0 | 0 | 0 | 58 | 0 | 0
SMILES | Platelet DG rel | SENP7 block | SENP8 block-1 | SENP6 inh | SENP8 block-2 | HSP90 inh | SENP8 conf | SENP6 confirm | SENP7 confirm | Casp3 SENP sel | Luc interf
COc1ccc(-c2csc(-c3ccccc3)n2)c(OC)c1 | 0 | 89.1 | 84.1 | 93.0 | 0 | 0 | 82.3 | 91.3 | 96.0 | 73.9 | 0
O=C(Nc1ccccn1)c1sc2cccc(F)c2c1Cl | - | 90 | 0 | 0 | 0 | 0 | 0 | 0 | 0 | 0 | 0
Cc1[nH]n(-c2ccccc2)c(=O)c1C(=O)c1ccccc1 | 0 | 0 | 0 | 0 | 0 | 0 | - | - | - | - | -
Cc1c(/C=C/C(=O)c2cccs2)cnn1C | 0 | 0 | 0 | 0 | 0 | 0 | - | - | - | - | -
c1ccc(-c2nnc(-c3ccccc3)nn2)cc1 | 0 | 96 | 83 | 88 | 0 | 0 | 0 | 0 | 0 | 0 | 0
COc1ccc([N+](=O)[O-])cc1NC1CCN(C(=O)c2cccs2)CC1 | 0 | 0 | 0 | 0 | 0 | 0 | - | - | - | - | -
CCCCCC(=O)Nc1ccc2oc(-c3cncc(Br)c3)nc2c1 | 0 | 101 | 0 | 0 | 0 | 0 | 0 | 0 | 0 | 0 | 0
CN(C(=O)CSc1n[nH]c(-c2cccs2)n1)C1CCS(=O)(=O)C1 (stereo not given) | 0 | 0 | 0 | 0 | 0 | - | - | - | - | - | -
COc1cc(F)ccc1-c1cc(C(=O)NCc2ccc(C(F)(F)F)cc2)[nH]n1 | - | - | - | - | 0 | - | - | - | - | - | -
Oc1ccc(/C=N/NC(=S)N/N=C/c2ccc(O)cc2)cc1 | 115 | 0 | 0 | 62 | 0 | 0 | 54 | 52 | 76 | 85 | 59
O=C(NCc1ccc(Cl)c(Cl)c1)c1cc(C2CCCCN2C(=O)c2cccs2)on1 (stereo not given) | - | - | - | - | 0 | - | - | - | - | - | -
O=C(Nc1ccccc1Cl)C(=O)c1cn(CC(=O)N2CCOCC2)c2ccccc12 | 0 | 74 | 0 | 0 | 0 | 0 | 0 | 0 | 0 | 0 | 0
CCNC(=O)C1CCCN(C(=O)c2ccccc2F)CC1 (stereo not given) | - | - | - | - | 0 | - | - | - | - | - | -
COc1ccc(C(=O)NCc2nnc(SCC(=O)N3CCCC3)o2)cc1 | 0 | 0 | 0 | 0 | 0 | 0 | - | - | - | - | -
COc1ccccc1C(=O)Nc1nc(-c2ccc3c(c2)OCCO3)cs1 | 0 | 0 | 0 | 0 | 0 | 0 | - | - | - | - | -
CS(=O)(=O)NCc1ccccc1Br | - | 0 | 0 | 0 | - | - | - | - | - | - | -
CCOC(=O)c1cc(C(=O)Nc2cccc(C)c2)nn1C | 0 | 59.3 | 0 | 0 | 0 | 0 | 0 | 0 | 78.5 | 72.4 | 58.1
O=C(O)c1ccc(COc2c(F)c(F)cc(F)c2F)cc1 | 0 | 0 | 0 | 80 | 0 | 0 | 66 | 67 | 90 | 90 | 79
Clc1ccc(-c2nnc(-c3ccccc3)o2)c(Cl)c1 | 0 | 97 | 90 | 96 | 0 | 0 | 85 | 87 | 95 | 88 | 0
O=C(Nc1ccccc1)O/N=C/c1ccccc1Cl | 0 | 55.8 | 0 | 0 | 0 | 0 | 60.1 | 52.9 | 76.6 | 0 | 53.2
COc1cccc(-c2cn3nc4c(nc3n2)CCCC4)c1 | 0 | 0 | 0 | 0 | 0 | 0 | - | - | - | - | -

Assay outcomes: PubChem BioAssay, several laboratories
